Data taken from PubChem BioAssay.

Key:
[1] = molecular target: Tumor necrosis factor receptor superfamily member 10B (Homo sapiens) (UniProt O14763); assay: viability loss of caspase-8 NB7 cells with TRAIL – with/without TRAIL, luminescence panel, confirmation (AID 651596); details: NB7 neuroblastoma + caspase-8, TRAIL sensitization, NB7 Caspase-8, with TRAIL, mean of runs, at 10 µM, stronger effect = higher value
[2] = as above; details: NB7 neuroblastoma + caspase-8, without TRAIL, NB7 Caspase-8, without TRAIL, mean of runs, at 10 µM

Tumor necrosis factor receptor superfamily member 10B (Homo sapiens), sequence (O14763 whole entry, looked up): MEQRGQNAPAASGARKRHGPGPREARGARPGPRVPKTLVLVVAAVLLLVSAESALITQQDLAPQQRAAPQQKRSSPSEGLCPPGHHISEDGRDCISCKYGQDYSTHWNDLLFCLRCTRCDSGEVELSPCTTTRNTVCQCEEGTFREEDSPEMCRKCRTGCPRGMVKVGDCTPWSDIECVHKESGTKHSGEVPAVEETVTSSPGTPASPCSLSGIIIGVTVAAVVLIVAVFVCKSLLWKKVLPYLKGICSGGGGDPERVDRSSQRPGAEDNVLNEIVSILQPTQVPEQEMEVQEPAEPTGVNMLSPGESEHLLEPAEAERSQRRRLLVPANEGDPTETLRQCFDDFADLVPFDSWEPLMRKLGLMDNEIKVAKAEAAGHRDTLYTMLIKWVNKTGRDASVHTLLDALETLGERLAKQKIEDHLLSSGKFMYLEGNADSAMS

SMILES | activity [1] [%] | activity [2] [%]
c1ccc(-n2nnc3c(N4CCOCC4)ncnc32)cc1 | 74.7 | 74.7
COc1ccc(-n2nc3cc(C)c(NC(C)=O)cc3n2)cc1 | 71.8 | 75.7
COc1ccc2nc(Nc3ccccc3OC)sc2c1 | 68.3 | 59.2
O=C(NC1CCCCC1)c1n[nH]c2c1CCCCC2 | 82.1 | 80.8
CN(C)S(=O)(=O)c1ccc(C(=O)Nc2nnc(SCC(=O)N3CCOCC3)s2)cc1 | 62.7 | 66
CN=c1scc(-c2ccccc2F)n1/N=C(\C)c1cccnc1 | 54.9 | 51.2
Cc1nn(Cc2ccc(Cl)cc2Cl)c(C)c1NC(=O)CCl | 95.8 | 97.8
CCOc1ccc(C(C)=O)cc1COC(=O)c1cnc(Cl)c(Cl)c1 | 97.6 | 79.1
CC1(C)CC(=O)C=C(c2ccc(-c3ccc4[nH]ccc4c3)cc2)C1=O | 67.8 | 64.4
Fc1ccc(-n2nnc(-c3cnc4ccccc4c3)n2)cc1 | 70.8 | 63.9
Cc1nnc(SCC(=O)Nc2ccc(-c3nc4ccccc4s3)cc2)s1 | 51.9 | 33.7
O=C(CCl)Nc1ccccc1Sc1ccccc1 | 83.2 | 87.8
CCc1ccc(Nc2n[n+](-c3ccccc3)c(-c3ccc(N(CC)CC)cc3)s2)cc1 | 45.2 | 41.2
CCOC(=O)c1sc2nc(-c3cccnc3)ccc2c1N | 56 | 49.2
COc1ccc(Nc2nc(N)nc(CCl)n2)cc1 | 99.1 | 98.3
NC(CCc1ccccc1)c1csc(NC(=O)Nc2ccccc2Oc2ccccc2)n1 (configuration not stated) | 79 | 93
COc1ccc(-c2cc3ccccc3cn2)cc1 | 57.4 | 54.3
CC/C(=N\NC(=O)c1csc(C)c1C)c1cccs1 | 57.8 | 55.5
Fc1ccc(/C=N/Nc2nc(-c3cccnc3)nc3ccccc23)cc1 | 50.8 | 19.2
COc1ccc(/C(N)=N/OC(=O)c2ccc(OC)c([N+](=O)[O-])c2)cc1OC | 92.1 | 84.7
N/C(=N\OC(=O)COc1ccc(Br)cc1Cl)c1ccccn1 | 38.2 | 47.5
Cc1ccc(C)c(NC(=S)NC(NC(=O)Cc2cccc3ccccc23)C(Cl)(Cl)Cl)c1 (configuration not stated) | 82.6 | 87.8
Nc1ncnc2c(C3OC(CO)C(O)C3O)c[nH]c12 (configuration not stated) | 95.2 | 98.7
CCCCCCN(C(=O)CCl)c1ccccc1 | 98.8 | 99.2

SMILES | activity [1] [%] | activity [2] [%]
O=C(Nc1ccc(NC(=O)C2CC2)cc1)c1ccco1 | 44 | 39.1
COc1ccc2nc(-c3ccc(F)cc3)sc2c1 | 68.2 | 65.7
O=C(CCS(=O)(=O)c1ccccc1)Nc1ccc(-c2nc3ccccc3s2)cc1 | 58 | 42.8
CCOc1ccc(N2C(N)=NC(N)=NC2(C)C)cc1 | 67.3 | 82.9
O=C(/C=C/c1ccco1)Nc1ccccc1C(=O)O | 45.1 | 42.1
CCc1ccc(/C=N/Nc2ncnc3nc[nH]c23)cc1 | 47.1 | 41.7
CCc1nnc(NC(=O)CSc2nc3c(cc2C#N)CCCC3)s1 | 62.8 | 72.3
CC(C)(C)OC(=O)NCCCC[C@H](NC(=O)c1[nH]cnc1C(=O)N[C@@H](Cc1ccccc1)C(=O)OC(C)(C)C)C(=O)OC(C)(C)C | 84 | 64.7
CNC[C@H](Cc1ccccc1)NC[C@@H](Cc1cccc2ccccc12)NCCc1ccc(C)cc1 | 95.4 | 99.1
O=c1oc2c(O)cccc2cc1-c1nc2ccccc2[nH]1 | 72 | 68.8
O=C(CCN1C(=O)c2ccccc2C1=O)Nc1ccc(-c2nc3ccccc3s2)cc1 | 44.4 | 41.9
CC1(C)N=C(N)N=C(N)N1c1ccc(OCC(=O)N2CCOCC2)cc1 | 62.7 | 87.2
Cc1cc(-c2nc3cc(F)ccc3s2)ccc1N | 74.5 | 68.6
O=C(C#Cc1ccccc1)c1ccccc1 | 54 | 96.6
c1ccc2sc(NN=C3CCCCCC3)nc2c1 | 59.8 | 46.7
O=C(OCn1ncc(Cl)c(Cl)c1=O)c1ccc(C(F)(F)F)cc1 | 95.2 | 94
O=C(CSc1nc2ccccc2c(=O)[nH]1)Nc1ccc([N+](=O)[O-])cc1 | 35.1 | 31.3
Cc1ccccc1-c1nnc(-c2cccc3ccccc23)o1 | 47 | 32.4
CC(=O)c1ccccc1OCC(O)CN1CCN(CCN2C(=O)c3cccc4cccc(c34)C2=O)CC1 (configuration not stated) | 45.6 | 16.4
Cc1cccc(-c2cc3nc(-c4ccccc4)cc(=O)n3[nH]2)c1 | 50 | 55.2
O=C(CCN1C(=O)NC2(CCCC2)C1=O)Nc1ccc(-c2nc3ccccc3s2)cc1 | 52.2 | 44.5
Cc1ccc2nc(NC(=S)NC(=O)c3cccs3)sc2c1 | 82.5 | 74.8
CS/C(Nc1cc(Cl)ccc1Cl)=C(/C#N)C(=O)c1ccco1 | 60.1 | 65.6
O=C(Nc1ccccc1)Nc1ccc(C(=O)N2CCCC2)cc1 | 65.6 | 71.5

SMILES | activity [1] [%] | activity [2] [%]
Nc1nc(Nc2ccc(Cl)cc2)nc2ccccc12 | 84.4 | 83.5
COc1cccc(-c2noc(-c3ccc4c(c3)OCO4)n2)c1 | 65.7 | 62.5
COc1ccccc1C=C1CCc2ccccc2C1=O | 78.4 | 74.3
c1ccc2oc(-c3csc(N4CCOCC4)n3)cc2c1 | 67.7 | 51.3
O=C(Nc1ccc2c(c1)OCCO2)C(=O)c1c[nH]c2ccccc12 | 83.2 | 90.5
COc1ccccc1N1CCN(C2=Nc3cccc4cccc2c34)CC1 | 63.1 | 58.2
Cc1nc(-c2ccc(NC(=O)CC(C)C)cc2)cs1 | 51.7 | 55.5
COCC(C)n1c(C)cc(C(=O)COC(=O)c2n[nH]c3ccccc23)c1C (configuration not stated) | 58.5 | 51.9
COc1ccc(C(=O)NCc2cn3cccc(C)c3n2)cc1OC | 4.08 | 3.77
COc1ccc(NC(=O)c2cccc3c2C(=O)c2ccc(-c4ccc(F)cc4OCc4ccccc4)cc2S3(=O)=O)cc1 | 20.6 | 31.4
COc1ccccc1-c1nc(-c2ccccn2)no1 | 76.7 | 72.7
O=C(Nc1ccccn1)c1sc2cccc(F)c2c1Cl | 82.7 | 76.6
COc1ccc(OC)c(S(=O)(=O)Nc2ccc(-c3ccc4nncn4n3)cc2)c1 | 57.5 | 59.3
COc1cccc(/C=C2\CCc3ccccc3C2=O)c1 | 83.4 | 78.5
CSc1ncccc1C(=O)OCC(=O)c1cc(C)n(CC2CCCO2)c1C (configuration not stated) | 44 | 23.6
O=C(NCCO)c1ccc2c3n(nc2c1)-c1ccccc1CO3 | 78.9 | 78.8
CCN(CC)C(=O)c1nn(-c2ccccc2)c2c1C1CCC2(C)C1(C)C (configuration not stated) | 15.1 | 8.65
Cn1c(=O)[nH]c(=O)c2c1nc([N+](=O)[O-])n2Cc1ccccc1 | 60.5 | 96.2
O=[N+]([O-])c1cc(S(=O)(=O)N2CCCCCC2)ccc1F | 83.9 | 72.6
Cc1cccc(NC(=S)NNC(=O)c2ccc3c(c2)OCO3)c1 | 39.1 | 49.8
Clc1ccc(-n2ncc3c(N4CCCC4)ncnc32)cc1 | 66.2 | 53.2
C/C(=N\NC(=O)c1ccc(O)cc1)c1cccc(NC(=O)c2ccc(Cl)cc2)c1 | 74.3 | 77.2
CCOc1ccc2nc(-c3ccccc3)[nH]c2c1 | 81.2 | 76
CCOc1ccc(-c2ccc(SCC)nn2)cc1 | 75.4 | 71.5

SMILES | activity [1] [%] | activity [2] [%]
CCOC(=O)c1nn(-c2ccc3c(c2)CCN3C(C)=O)cc1O | 47 | 47.6
Cc1ccc(-c2nn(CC(=O)NCc3cc(-c4nn(C)c(=O)c5ccccc45)ccc3C)c(=O)c3ccccc23)cc1 | 90.9 | 35.5
N/C(Cc1ccc(Cl)cc1)=N\OC(=O)c1ccc2ccccc2c1 | 98.5 | 95
O=C(CN1CCN(S(=O)(=O)c2ccc(F)cc2)CC1)Nc1ccc(Cl)c(C(F)(F)F)c1 | 24.1 | 31.8
O=C(CCl)N=c1sccn1Cc1cccc2ccccc12 | 98.8 | 99.1
Cc1c(C)c2ccc(OCC(=O)Nc3nccs3)cc2oc1=O | 58.4 | 57.8
COc1ccc(NC(=O)c2ccc3c(c2)OCCO3)cc1OC | 51.8 | 51.2
CCc1ccc(C2=NNC(=Nc3cccc(S(=O)(=O)N(C)C)c3)SC2)cc1 | 76.8 | 75
CCc1ccc2nc(N(CCCN(C)C)C(=O)c3ccc(C(=O)c4ccccc4)cc3)sc2c1 | 50.6 | 18.7
CC(C)(C)OC(=O)NCCCC[C@H](NC(=O)c1nc[nH]c1C(=O)NC(c1ccccc1)c1ccccc1)C(=O)OC(C)(C)C | 67 | 23.8
Cn1c2c(c(=O)n(C)c1=O)C(C(F)(F)F)(C(F)(F)F)N=C(c1ccc(Cl)cc1)N2 | 54.8 | 52.3
CCOC(=O)c1c(C)oc2c(F)c(F)c(F)c(F)c2c1=O | 99.2 | 99.2
O=C(Cn1ncc(Cl)c(Cl)c1=O)NCC1CCCCC1 | 98.9 | 99.1
CCC(=O)Nc1ccc2oc(-c3cccc(C)c3)nc2c1 | 57.2 | 55.7
Cc1ccccc1/C=C/c1nc2ccccc2c(=O)[nH]1 | 56.1 | 58.7
Nc1ccc(-c2cnc(-c3ccc(N)cc3)nc2)cc1 | 74.7 | 71.7
CC1CCc2cc(F)ccc2N1C(=O)CCl (configuration not stated) | 99.3 | 98.8
CC(C)c1ccc(/C=C/C(=O)Nc2nncs2)cc1 | 57.7 | 66.2
Nc1c(-c2ccccc2)cnc2c(-c3ccccc3)cnn12 | 73.7 | 77.2
CCN1CCN(Cc2ccc(NC(=O)c3ccc(C)c(NC(=O)c4c[nH]c5cc(C(F)(F)F)ccc5c4=O)c3)cc2C(F)(F)F)CC1 | 98.8 | 98.8
Cc1cc(C(=O)Cn2nnc3ccccc3c2=O)c(C)n1Cc1cccs1 | 65.1 | 58.3
CCN1CCN(Cc2ccc(NC(=O)c3cc(NC(=O)c4cc5cccc(OC)c5o4)cc(OC)c3)cc2C(F)(F)F)CC1 | 59.2 | 79.5
N#C/C(=C(/O)c1ccc([N+](=O)[O-])s1)c1nc2ccccc2[nH]1 | 36.3 | 25
NC(=O)c1ccsc1NC(=O)c1coc2ccccc2c1=O | 36.1 | 33.8
